Data taken from PubChem BioAssay (NCATS).
Activity calls are given as the source filed them. How the calls were made is not given here.

Test system: HIV-1 nucleocapsid protein NCp7 (binding to TG oligonucleotide)
Assay: HIV Nucleocapsid (AID 346);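 further: potency is for inhibitors that block NC binding and lower polarization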
Details: HIV-1 NC / fluorescein-TGTGTGTG probe, fluorescence polarization
Outline: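 NCp7 100 nM + fluorescein TG4xF 10 nM; Hepes pH 7.5/250mM NaCl/1uM ZnCl2/0.004% PEG 20000; 1 hr RT; FP, 45 s exposure; oligo-only wells as negative control.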
Potency means the concentration at half of the fitted maximal effect.

Structure (SMILES) | Potency
CN(C)c1ccc(-c2cncnc2NCCN2CCOCC2)cc1 | > 20 µM (inactive)
Cc1noc(C)c1C(=O)N1CCC2(CC1)CCN(c1ccncc1)CC2 | > 20 µM (inactive)
COc1ccc2[nH]cc(CCNc3cc(-c4c(C)noc4C)ncn3)c2c1 | > 20 µM (inactive)
COCCn1c(=O)c(-c2ccc(F)cc2)nc2cnc(OCc3ccccc3)nc21 | > 20 µM (inactive)
Cc1cnc(CNc2cc(-c3ccccc3C(F)(F)F)ncn2)cn1 | > 20 µM (inactive)
Cc1noc(C)c1-c1nc(NCCN2CCOCC2)c2ccccc2n1 | > 20 µM (inactive)
O=C(c1cccc(F)c1)N1CCC[C@@]2(CCN(Cc3ccccc3)C2)C1 | > 20 µM (inactive)
COc1ccc(NC(=O)N2CC3(CCN(S(=O)(=O)c4ccccc4)CC3)C2)cc1 | > 20 µM (inactive)
COC(=O)N1CCC2(CCN(C(=O)NC(C)C)CC2)CC1 | > 20 µM (inactive)
COCCn1c(=O)c(-c2ccc(Cl)cc2)nc2cnc(Oc3ccccc3)nc21 | > 20 µM (inactive)
COCC(=O)N1CCC2(CCCN(C(=O)Nc3cccc(F)c3)C2)CC1 | > 20 µM (inactive)
COc1ncc2nc(C)c(=O)n(CCc3ccccc3)c2n1 | > 20 µM (inactive)
COc1cccc(Cn2c(=O)c(-c3cccs3)nc3cnc(N(C)C)nc32)c1 | > 20 µM (inactive)
N#CCCn1c(=O)c(CCc2ccccc2)nc2cnc(Oc3cccc(Cl)c3)nc21 | > 20 µM (inactive)
N#CCCn1c(=O)cnc2cnc(Oc3cccc(Cl)c3)nc21 | > 20 µM (inactive)
COc1cccc(-c2ccc3ncnc(N4CCN(C)CC4)c3c2)c1 | > 20 µM (inactive)
Cc1ccccc1-c1ccc2ncnc(NC3CC3)c2c1 | > 20 µM (inactive)
O=C(c1cnccn1)N1CCC2(CC1)CCN(c1ccncc1)CC2 | > 20 µM (inactive)
Cc1cnc(CNc2nc(-c3ccc4c(c3)OCO4)nc3ccccc23)cn1 | > 20 µM (inactive)
CC(C)NC(=O)N1CC[C@@]2(CCCN(C(=O)c3csnn3)C2)C1 | > 20 µM (inactive)

Structure (SMILES) | Potency
COc1ccc(C(=O)N2CCC3(CCCN(Cc4ccc(C#N)cc4)C3)CC2)cc1 | > 20 µM (inactive)
CN(C)C(=O)c1ccc(-c2nc(N3CCOCC3)c3ccccc3n2)cc1 | > 20 µM (inactive)
COCC(=O)N1CCC2(CCN(Cc3ccc(C#N)cc3)CC2)CC1 | > 20 µM (inactive)
COC(=O)N1CCC2(CC1)CCN(c1ncccn1)CC2 | > 20 µM (inactive)
COc1ccc(Oc2ncc3nc(-c4ccc(Cl)cc4)c(=O)n(C4CC4)c3n2)cc1 | > 20 µM (inactive)
N#Cc1cccc(NC(=O)N2CC[C@@]3(CCCN(C(=O)c4cnccn4)C3)C2)c1 | > 20 µM (inactive)
Cc1cnc(CNc2cc(-c3cccc(C#N)c3)ncn2)cn1 | > 20 µM (inactive)
CC(=O)N1CCC2(CCCN(C(c3ccccc3)c3ccccc3)C2)CC1 | > 20 µM (inactive)
CN(C)Cc1ccccc1-c1ccc2ncnc(NCc3cccs3)c2c1 | > 20 µM (inactive)
CN(C)C(=O)c1ccc(-c2cncnc2NCCc2cnc[nH]2)cc1 | > 20 µM (inactive)
O=C(Nc1cccc(F)c1)N1CC[C@@]2(CCCN(C(=O)c3cccc(F)c3)C2)C1 | > 20 µM (inactive)
CN(C)Cc1ccccc1-c1cc(Nc2ccccc2)ncn1 | > 20 µM (inactive)
Cc1cnc(CNc2cc(-c3ccoc3)ncn2)cn1 | > 20 µM (inactive)
Cn1c(=O)c(-c2ccccc2)nc2cnc(Nc3ccccc3)nc21 | > 4 µM (inactive)
N#Cc1cccc(-c2nc(Nc3ccccc3)c3ccccc3n2)c1 | > 20 µM (inactive)
Cn1c(=O)c(CCc2ccccc2)nc2cnc(Oc3ccccc3)nc21 | > 20 µM (inactive)
COC(=O)N1CCC2(CCCN(Cc3ccccc3)C2)CC1 | > 20 µM (inactive)
Cc1ccccc1-c1cc(N(C)C)ncn1 | > 20 µM (inactive)
COc1ncc2ncc(=O)n(C[C@H]3CCCO3)c2n1 | > 20 µM (inactive)
COc1ccc2[nH]cc(CCNc3ncncc3-c3ccccc3CN(C)C)c2c1 | > 20 µM (inactive)
